# In the supplement of paper PMC7156485:
# “And” between values parts separate entries of the source, which are not always exact repeats. Equal entries are not always repeated. ± gives the standard deviation of the averaged measurements.
# How the values were obtained:
# Conditions in all cases: concentration: 10 µM; 24 h
# [1] = tested on: HCC1569; experiment: cell number relative to DMSO (% of DMSO); higher = more cells (less growth inhibition / toxicity)
# How it was run: (§1)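 Cell number or H1.0 nuclear intensity appears as percent of the plate control, based on the median of replicates. Measurements came from HCC1569 and TDF cells exposed in triplicate to compounds at 10 µM for 24 h at 37 °C, then imaged in six fields per well at ×10. Positional effects were smoothed out of HCC1569 values.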
# [2] = tested on: TDF; experiment: as above
# How it was run: as §1
# [3] = tested on: TDF; experiment: H1.0 immunofluorescence intensity relative to DMSO (% of DMSO); higher = stronger H1.0 induction, active = 120 or more
# How it was run: as §1
# [4] = tested on: HCC1569; experiment: H1.0 immunofluorescence intensity relative to DMSO (% of DMSO); higher = stronger H1.0 induction, active = 140 or more
# How it was run: as §1
# 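Wherever H1.0 immunofluorescence intensity relative to DMSO is given: TDF is a line of transformed human dermal fibroblasts of mesenchymal origin.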
# 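Wherever cell number relative to DMSO is given: TDF denotes transformed human dermal fibroblasts of mesenchymal origin.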
SMILES,cell number [1],cell number [2],H1.0 immunofluorescence intensity [3],H1.0 immunofluorescence intensity [4]
C[N+](C)(C)CC=O.[Cl-] [Betaine aldehyde chloride],104,115,94.6 (inactive),83.1 (inactive)
Cc1ccc(F)cc1C(=O)Nc1ccc(C(=O)N2Cc3cccn3Cc3ccccc32)c(Cl)c1,91.6,95.3,93.2 (inactive),131 (inactive)
CCCCCC=CCC=CCC=CC=CC(O)CCCC(=O)O (racemic),101,93,109 (inactive),102 (inactive)
"O=C(O)[C@H]1C[C@H](C(=O)O)N1 (relative stereo) [trans-Azetidine-2,4-dicarboxylic acid]",95.1,106,91.5 (inactive),90.5 (inactive)
COc1ccnc(CS(=O)c2nc3ccc(OC(F)F)cc3[nH]2)c1OC (stereo not drawn) [Pantoprazole],100,105,102 (inactive),103 (inactive)
Cn1cnc2cc3c(Nc4cccc(Br)c4)ncnc3cc21,92.4,114,79.6 (inactive),117 (inactive)
Cl.Cl.O=S(=O)(c1cccc2cnccc12)N1CCCNCC1,107,95,99.5 (inactive),94.3 (inactive)
O=c1c(O)c(-c2ccc(O)cc2O)oc2cc(O)cc(O)c12 [Morin],99.7,94,89.4 (inactive),98.5 (inactive)
CCC(C)N(C)C(=O)c1cc2ccccc2c(-c2ccccc2Cl)n1 (stereo not drawn),101,110,90.8 (inactive),84 (inactive)
Cc1cnc(C(=O)O)c[n+]1[O-] [Acipimox],100,108,95.2 (inactive),104 (inactive)
CN1C(C(=O)Nc2ccccn2)=C(O)c2sccc2S1(=O)=O [Tenoxicam],100,87.8,95 (inactive),93.3 (inactive)
CC(C)c1cccc(O)c(=O)c1 [Hinokitiol],83.8,83,89.5 (inactive),94.8 (inactive)
CCCCC(C)(O)CC=CC1C(O)CC(=O)C1CCCCCCC(=O)OC (stereo not drawn) [Misoprostol],106,107,93.2 (inactive),108 (inactive)
"O=C(O)CCC(C(=O)O)N1C(=O)c2ccccc2C1=O [L-Glutamic acid, N-phthaloyl-]",101,110,91.4 (inactive),105 (inactive)
"OC1C(O)C(O)C(O)C(O)C1O (stereo not drawn) [1,2,3,4,5,6-cyclohexanehexol]",102 ± 3,104 ± 7.5,96.9 (inactive),92.9 (inactive)
CCCCCC#CCC#CCC#CCC#CCCCC(=O)O,104,96.2,98.2 (inactive),101 (inactive)
Cc1c(OCC(F)(F)F)ccnc1CS(=O)c1nc2ccccc2[nH]1 (stereo not drawn) [Lansoprazole],96.3,108,90.1 (inactive),104 (inactive)
N=c1ccn2c(n1)OC1C(O)C(CO)OC12 (stereo not drawn) [Cyclocytidine],76.4,51.7,103 (inactive),101 (inactive)
CC(C)=CCCC(C)=CCCC(C)=CCSc1ccccc1C(=O)O [Farnesylthiosalicylic acid],93.9,99.9,90.7 (inactive),94.5 (inactive)
CC12C=Cc3occc3C1CCC13CC(=O)C(CCC12)C3 (stereo not drawn) [16-Oxokahweol],97.7,98.5,91.4 (inactive),99.3 (inactive)
"CCCCCC(O)C=CC=CC=CC(O)CC=CCCCC(=O)O [8(R),15(S)-DIHETE all trans]",102,107,91.4 (inactive),98.4 (inactive)
CCCCCCCCC=CCCCCCCCC(=O)OCC(CO)OC(C)=O (stereo not drawn) [1-Oleoyl-2-acetyl-glycerol],98.9,106,89.4 (inactive),106 (inactive)
Cc1cc(Cc2cc(C)cc(C(C)(C)C)c2O)c(O)c(C(C)(C)C)c1,99.9 and 104,90.7 and 98.5,96.7 (inactive) and 99.5 (inactive),90.7 (inactive) and 88.8 (inactive)
NC(N)=S [Thiourea],100,108,92.6 (inactive),99.6 (inactive)
CCCCCCCCCCCCCCCCOCC(CO)OC(C)=O (stereo not drawn) [1-Hexadecyl-2-O-acetyl-glycerol],106,99.8,98.3 (inactive),86.3 (inactive)
O=c1[nH]ccc2c(S(=O)(=O)N3CCCNCC3)cccc12,106,110,86 (inactive),104 (inactive)

SMILES,cell number [1],cell number [2],H1.0 immunofluorescence intensity [3],H1.0 immunofluorescence intensity [4]
CC(=O)Oc1cc(C(C)C)c(OCCN(C)C)cc1C.Cl [Moxisylyte hydrochloride],105,104,91.4 (inactive),94.4 (inactive)
CCC(C)C1OC2(CCC1C)CC1CC(CC=C(C)C(OC3CC(OC)C(OC4CC(OC)C(O)C(C)O4)C(C)O3)C(C)C=CC=C3COC4C(O)C(C)=CC(C(=O)O1)C34O)O2 (stereo not drawn) [Ivermectin],102 ± 2.5,103 ± 8.2,92.8 (inactive),93.7 (inactive)
COCc1nc2c([nH]1)c(=O)n(C)c(=O)n2CC(C)C [8-Methoxymethyl-3-isobutyl-1-methylxanthine],104,110,92.4 (inactive),93.2 (inactive)
"Nc1ccn(C2CCC(CO)O2)c(=O)n1 (stereo not drawn) [2',3'-dideoxycytidine]",99.7,102,89.2 (inactive),87.7 (inactive)
O=c1ncnc2[nH][nH]cc1-2 [Allopurinol],103,109,97.1 (inactive),88.4 (inactive)
CC(C)Nc1cccnc1N1CCN(C(=O)c2cc3cc(NS(C)(=O)=O)ccc3[nH]2)CC1.CS(=O)(=O)O [Delavirdine mesylate],101,102,99.1 (inactive),110 (inactive)
Nc1ccc(S(=O)(=O)Nc2ccnn2-c2ccccc2)cc1 [Sulfaphenazole],107,113,89.8 (inactive),106 (inactive)
CCn1ccnc1CC1COc2ccccc2O1.Cl (stereo not drawn) [Imiloxan hydrochloride],103,105,88 (inactive),100 (inactive)
CCn1nc(C(=O)O)c(=O)c2cc3c(cc21)OCO3 [Cinoxacin],97.6,105,95.7 (inactive),97.5 (inactive)
Nc1ncnc2c1nc(Sc1ccc(Cl)cc1)n2C1OC2COP(=O)([O-])OC2C1O.[Na+] (stereo not drawn) [8-(4-Chlorophenylthio)-cAMP sodium],104,106,93.1 (inactive),85.1 (inactive)
"CC=C1C2C=C(C)CC1(N)c1ccc(=O)[nH]c1C2 (single isomer, unassigned; (-)) [(-)-Huperazine]",98.2,100,98.9 (inactive),84.1 (inactive)
COc1cc(Br)c(S(=O)(=O)Nc2ccc(Cl)c(O[C@@H]3CCN(C)C3)c2)cc1OC,83.2,82.9,94.8 (inactive),137 (inactive)
"COC1=CC(=O)CC(C)C12Oc1c(Cl)c(OC)cc(OC)c1C2=O (single isomer, unassigned; (+)) [(+)-Griseofulvin]",100,108,99.2 (inactive),95.6 (inactive)
CCCCCCCCCCCCC(=O)N1CCCCC1CNC(=O)C(N)CCCCN.Cl.Cl (stereo not drawn),101,109,104 (inactive),100 (inactive)
CCC1(c2ccccc2)NC(=O)N(C)C1=O (stereo not drawn) [Mephenytoin],100,109,98.5 (inactive),104 (inactive)
COc1ccc(C(=O)NCc2cccnc2)cc1C(=O)NCc1cccnc1 [Picotamide],102.3 ± 0.66,103 ± 5.2,93.6 (inactive),103 (inactive)
[Cl-].[Li+] [Lithium Chloride],101,109,92.2 (inactive),88 (inactive)
Cc1ccccc1/N=N/c1ccc(NC(=O)c2ccnn2C)c(C)c1,94.6,98.7,98.5 (inactive),110 (inactive)
COc1cc(C(=O)OCCCCN=C(N)N)cc(OC)c1O,103,95.8,102 (inactive),104 (inactive)
CCC(=O)OC1(C(=O)SCF)C(C)CC2C3CC(F)C4=CC(=O)C=CC4(C)C3(F)C(O)CC21C (stereo not drawn),98.9,105,86.8 (inactive),116 (inactive)
NCC1OC(OC2C(N)CC(N)C(OC3OC(CO)C(O)C(N)C3O)C2O)C(N)CC1O (stereo not drawn) [Tobramycin (free base)],103,102,107 (inactive),106 (inactive)
COc1ccnc(CS(=O)c2nc3cc(OC(F)F)ccc3[n-]2)c1OC.O.[Na+] (stereo not drawn),104,92.8,95.7 (inactive),100 (inactive)
COc1cc(C=CC(=O)CC(=O)C=Cc2ccc(O)c(OC)c2)ccc1O [Curcumin],71.3,62.7,106 (inactive),139 (inactive)
CCCN1CCCC[C@H]1C(=O)Nc1c(C)cccc1C.Cl.O,99.7,103,99 (inactive),113 (inactive)
c1ccc2c(Cc3c[nH]c4ccccc34)c[nH]c2c1 [Diindolylmethane],100.67 ± 0.0078,97.9 ± 2.8,98.8 (inactive),91.6 (inactive)
Nc1nc(=O)c2nc(Br)n(C3OC4COP(=O)([O-])OC4C3O)c2[nH]1.[Na+] (stereo not drawn) [8-Bromo-cGMP sodium],101,100,93.4 (inactive),92.8 (inactive)
